Experimental findings from PubChem BioAssay AID2384 (Southern Research Specialized Biocontainment Screening …, 2010) are described below.

The campaign covered roughly 2,300 compounds. About 1,100 (48%) were called active. So high a share suggests a set chosen from earlier hits. The list shows a part of the results. Results with a measured potency or affinity are listed apart. Values without a mark were called inactive. The rule behind the calls is not given here.

This assay in a line: inhibitors in S. typhi counter-screen strain, dose response, counter-screen for PhoP regulon inhibitor project, fluorescence, 4 h (AID 2384). The settings on record: S. typhi GFP reporter counter-screen; series mostly up to 150 µM; inhibition: at the top concentration.
For the compound `Cc1c(C(=O)O)oc2c3c(ccc12)OCCO3`, the “inhibition” value is 37%.
As for `Cc1ccnc(NS(=O)(=O)c2ccc(N=CC3=C(O)CC(C)(C)CC3=O)cc2)n1`, the “inhibition” value is -5.31%.
In the case of `N#Cc1nc(Cc2ccccc2)oc1NCCN1CCOCC1`, the “inhibition” value is 5.87%.
For `N#Cc1nc(Cc2cccc3ccccc23)oc1NCCCN1CCOCC1`, the “inhibition” value is 33.6%.
Take `CCCNC(=O)COc1ncnc2sc(C)c(C)c12`: the “inhibition” value is -23.9%.
For `COc1ccc(-n2cnc3c(sc4nc(N5CCOCC5)c5c(c43)CCCC5)c2=O)cc1`, the “inhibition” value was -10.8%.
Turning to `Cc1cc(=O)oc2c(CN(C)Cc3ccccc3)c(O)ccc12`, the “inhibition” value is 8.32%.
As for `CC(C)(C)NC(=O)c1ccc2c3c(cccc13)CC2`, the “inhibition” value is 11.2%.
Turning to `Cc1ccc(C(=O)N2C(=S)C(c3ccc(F)cc3)=NC23CCN(C)CC3)cc1`, the “inhibition” value was 39.8%.
The value for `COC(=O)c1ccc(C)c(NC(=O)CN2C(=O)c3ccccc3S2(=O)=O)c1` was -9.18%.
The value for `CC(C)(C)Nc1nc(-c2ccccn2)nc2ccccc12` was 30.1%.
The value for `COC(=O)c1ccccc1NC(=O)CSc1ncn[nH]1` was 4.44%; that for `O=C1Nc2ccccc2C1=Nc1ccc(S(=O)(=O)Nc2nccs2)cc1` was -49.4%; that for `Cc1ccc(-c2nc(C(=O)NCCCN(C)C)cc3c2[nH]c2ccccc23)cc1` was 32.1%.
Regarding `CCc1nc(C)ccc1OCC(=O)NCCCN(C)C`, the “inhibition” value is 16.7%.
As for `Oc1ccc(C=Nc2ccc3ncccc3c2)c(O)c1`, the “inhibition” value is 26.2%.
As for `Cc1ccc(C2CC(=O)NC(SCCC(C)C)=C2C#N)cc1` (stereo unspecified), the “inhibition” value was -19.8%.
With `C=CCN1C(=O)C(O)(CC(=O)c2c(C)n[nH]c2C)c2cc(Br)ccc21` (stereo unspecified), the “inhibition” value is 7.21%.
The value for `Cc1cc[n+](CC(=O)c2ccc(NC(=O)c3ccccc3)cc2)cc1` was 29.7%; that for `CCc1ccc2c(c1)CCCN2C(=O)c1ccccc1C(=O)O` was -19%.
The value for `COc1ccc2c(c1)cc1n2CCN=C1N` was 23%; that for `COc1c(N2CCN(C(=S)NCc3ccccc3)C(C)C2)c(F)cc2c(=O)c(C(=O)O)cn(C3CC3)c12` (stereo unspecified) was 20.9%; that for `CCCC(=O)c1c(NC)cc(C)oc1=O` was 26.1%.
For the compound `Cc1c(-c2ccccc2)[n+](=O)c2c(n1[O-])CCCC2`, the “inhibition” value is 14.9%.
Consider `O=C(Nc1ccc(F)cc1)C1CCC(CNc2c(N3CCCCC3)c(=O)c2=O)CC1` (stereo unspecified), for which the “inhibition” value is -9.7%.
Consider `Nc1nc(N2CCN(c3ccccn3)CC2)nc2ccccc12`, for which the “inhibition” value is 3.48%.
Turning to `Cc1ccc(Cn2c(=N)c(C(=O)NCCN3CCOCC3)cc3c(=O)n4ccccc4nc32)cc1`, the “inhibition” value is 16.7%.
As to `CN1CCc2nc(SCC(=O)Nc3cccc(F)c3)c(C#N)c(-c3cccs3)c2C1`, the “inhibition” value is -20.1%.
Consider `CCOc1ccccc1NC(=O)CSc1nc(N)c(C#N)cc1C#N`, for which the “inhibition” value was 4.14%.
As for `COCCn1c(SCC(=O)Nc2nnc(C)s2)nnc1-c1c[nH]c2ccccc12`, the “inhibition” value was 15.5%.
For `N#CCCn1ncc2ccccc21`, the “inhibition” value is -3.13%.
The value for `C=CCOC(=O)C1=C(C)NC2(O)c3ccccc3C(=O)C12O` (stereo unspecified) was -19.4%; that for `COC(=O)c1ccc(Cn2cnc3ccccc3c2=O)cc1` was 16.1%; that for `N#C/C(=C\c1ccc[nH]1)C(=O)NC1CC1` was 4.86%.
The value for `O=c1c2ccccc2nc2n1CCc1c-2[nH]c2ccccc12` was 2.11%; that for `CC1(C)Oc2ccc3ccc(=O)oc3c2/C(=C/NCCN/C=C2\C(=O)C(C)(C)Oc3ccc4ccc(=O)oc4c32)C1=O` was 0.81%; that for `Cn1nnnc1SCC(=O)Nc1ccccc1-c1ccccc1` was 8.28%.
The value for `CC1CCN(C(=O)CSc2nnc(Cc3cc(=O)[nH]c(=O)[nH]3)n2-c2ccc(Cl)cc2)CC1` was -0.09%.
Turning to `Cn1c(CCN2CCN(c3ccccn3)CC2)nc2cc(NC(=O)COc3ccccc3)ccc21`, the “inhibition” value is 13.6%.
As for `CCOC(=O)N1CCC(=NNc2ccnc3cc(Cl)ccc23)CC1`, the “inhibition” value is 39.4%.
On to `O=C(c1ccc2c(c1)[nH]c(=S)n1c3ccccc3nc21)N1CCN(c2cccc(Cl)c2)CC1`, for which the “inhibition” value was 18.8%.
In the case of `Cn1cnnc1SCC(=O)Nc1ccc2nc(SCc3ccccc3)sc2c1`, the “inhibition” value was 13.9%.
For the compound `C(=N\Nc1nc2ccccc2[nH]1)/c1ccc2ncccc2c1`, the “inhibition” value is -2.51%.
The value for `COC(=O)CC1C(=O)NCCN1C(=O)CSc1nc2ccc([N+](=O)[O-])cc2s1` (stereo unspecified) was 16.1%; that for `O=C(CSc1ccccn1)N/N=C/c1c[nH]c2ccccc12` was 35.6%.
`CCN1C(=O)N/C(=C/c2cc(C)n(Cc3ccccc3)c2C)C1=O`: the “inhibition” value was -15.1%.
On to `CC(=O)Nc1ccc(NC(=O)CSc2ccc(-c3ccco3)nn2)cc1`, for which the “inhibition” value is 1.22%.
On to `Cc1cccc(OCC(=O)Nc2nonc2NC(=O)COc2cccc(C)c2)c1`, for which the “inhibition” value is 13.2%.
The value for `O=C(c1cc2c(s1)-c1ccccc1S(=O)(=O)C2)N1CCN(Cc2ccccc2)CC1` was 0.12%; that for `CN1CCN(c2ccccc2NC(=O)c2sc3ccccc3c2Cl)CC1` was -21.8%.
The value for `Cc1cc(C=O)c(O)cc1O` was 36.2%.
As to `O=C(NCc1ccccc1)c1ccc(CNc2c(N3CCCC3)c(=O)c2=O)cc1`, the “inhibition” value was -5.91%.
Consider `COc1ccc(NC(=O)Cn2c(=O)oc3cc(S(=O)(=O)N4CCCC4)ccc32)c(OC)c1`, for which the “inhibition” value is -15.4%.
As for `CCOC(=O)c1cnn2c1[nH]c(=O)c1ccccc12`, the “inhibition” value is -7.64%.
`NC1=NC(c2cccc(O)c2)n2c(nc3ccccc32)N1` (stereo unspecified): the “inhibition” value is -22.2%.
Regarding `NC1=NC2(CCCCC2)n2c(nc3ccccc32)N1`, the “inhibition” value is 34.6%.
On to `NC(=O)c1cc(S(=O)(=O)Nc2cccc(F)c2)co1`, for which the “inhibition” value was 7.62%.
The value for `COC(=O)c1cc2nc(-c3ccccc3)cc(C)n2n1` was 1.02%; that for `CNc1ccc(SC#N)cc1` was 2.34%; that for `CCOC(=O)Cc1nn(C)c(=O)c2ccccc12` was -3.49%.
Take `O=S1(=O)CC=C(CSc2nc3ccccc3[nH]2)C1`: the “inhibition” value is -15.2%.
Regarding `CC(=O)N1CSCC1C(=O)N1CCN(c2ccc(N3CCOCC3)nn2)CC1` (stereo unspecified), the “inhibition” value was -16.5%.
For `CCOC(=O)C(NC(C)=O)(Nc1cccc(F)c1)C(F)(F)F` (stereo unspecified), the “inhibition” value was -29.5%.
On to `O=C(NC1(C(F)(F)F)C(=O)Nc2c1c(=O)[nH]c(=O)n2-c1ccccc1)c1ccncc1` (stereo unspecified), for which the “inhibition” value was -4%.
On to `C=CCn1c(C)c(C(C)=O)c(N2CCCC2)nc1=S`, for which the “inhibition” value is 11.6%.
For the compound `NC(=O)CN1N=C(c2cc(Cl)sc2Cl)CSC1=O`, the “inhibition” value was 14.5%.
For the compound `COCCN1CC(=O)N2C(c3cccc(OC)c3)c3[nH]c4ccccc4c3C[C@H]2C1=O` (stereo partly specified), the “inhibition” value is -10.6%.
`N=c1c(C(=O)NCC2CCCO2)cc2c(=O)n3ccccc3nc2n1Cc1ccc(Cl)cc1` (stereo unspecified): the “inhibition” value was 24.5%.
The value for `COc1ccc(C)cc1NC(=O)C1CCN(S(=O)(=O)c2c(C)noc2C)CC1` was 8.55%; that for `CCOc1ccccc1-c1cc(-c2ccccc2)nc2c1c(=O)n(C)c(=O)n2C` was 2.64%; that for `COc1cccc(C(c2c(C)[nH]n(-c3ccccc3)c2=O)c2c(C)[nH]n(-c3ccccc3)c2=O)c1O` was 14.5%.
The value for `O=C(NCc1ccco1)C1CCN(C(=O)c2cc3sccc3n2Cc2ccc(Cl)cc2)CC1` was 4.77%; that for `Nc1nc(SCC(=O)N2CCCC2)[nH]c(=O)c1NC(=O)c1cccs1` was 17.8%.
As to `Clc1ccc(OCc2nc(-c3ccc(Br)o3)no2)cc1`, the “inhibition” value is -18.3%.
For the compound `CCOc1ccc(-c2ccc(SCC(=O)N3CCOCC3)nn2)cc1`, the “inhibition” value was -7.13%.
The value for `NC(=O)c1ccc[n+]([C@H]2O[C@@H](COP(=O)([O-])OP(=O)(O)OC[C@H]3O[C@@H](n4cnc5c(N)ncnc54)[C@H](O)[C@@H]3O)[C@H](O)[C@@H]2O)c1` was -10.8%; that for `CN1CCCN(C(=O)COc2ccc(F)cc2Cl)CC1` was 0.57%; that for `Cc1cc(NC(=O)COC(=O)c2cccc(S(=O)(=O)N(C)C3CCCCC3)c2)no1` was -11.6%.
The value for `COC(=O)c1sccc1NC(=S)NCc1ccc(Cl)cc1` was 33.3%; that for `COC(=O)CNc1n[nH]c(=S)[nH]c1=O` was 26.9%; that for `NC1=C(Br)C(=O)c2ccccc2C1=O` was 22.2%.
As for `C/[N+]([O-])=C1\Cc2ccccc2C1=O`, the “inhibition” value is -21.2%.
For `Clc1ccc2c(NCc3ccccn3)ccnc2c1`, the “inhibition” value was -0.79%.
Take `O=C(NCc1cccs1)C(=O)NCC(c1ccco1)N1CCN(c2ccc(F)cc2)CC1` (stereo unspecified): the “inhibition” value was 1.68%.
In the case of `CCC(=O)N1CCc2cc(S(=O)(=O)NCCCN3CCN(Cc4ccccc4)CC3)ccc21`, the “inhibition” value was -9.6%.
Take `COc1ccc(NC(=O)C(Cc2ccccc2)n2cccc2)cc1` (stereo unspecified): the “inhibition” value is 9.62%.
For the compound `CC(C)NC(=O)c1cc(-c2ccc(Br)cc2)on1`, the “inhibition” value is 10.1%.
In the case of `CC(=O)NCc1ccc(C(=O)CCl)cc1`, the “inhibition” value was 18.7%.
The value for `Cc1c(C)n(C)c2ccc(C(=O)NCc3cccs3)cc12` was -3.78%; that for `COc1ccc(Cl)cc1NC(=O)CCN1CCOCC1` was 13.3%.
Take `O=C(NCCCN1CCOCC1)C(C(=O)c1ccccc1)n1ccccc1=O` (stereo unspecified): the “inhibition” value was 2.1%.
`CCCC1(c2ccccc2)NC(=O)N(CC(=O)Nc2cc(S(=O)(=O)N3CCOCC3)ccc2Cl)C1=O` (stereo unspecified): the “inhibition” value was -4.71%.
For the compound `Cc1ccc(C)c(NC(=O)CSc2nnc([C@@H](N)Cc3c[nH]c4ccccc34)o2)c1`, the “inhibition” value is 33.6%.
The value for `COc1ccc(C(=O)C2CCN(CC(=O)Nc3cc(C)cc(C)c3)CC2)cc1` was 26.4%; that for `COCCNC(=O)c1cccc(OC2CCN(Cc3ccccc3C)CC2)c1` was -4.82%.
As to `O=C(O)c1ccc(CSc2nnnn2C2CCCCC2)cc1`, the “inhibition” value was -28%.
The value for `COCCNC(=O)CN(C(=O)CCC(=O)Nc1ccccn1)c1ccc(F)c(Cl)c1` was 1.46%; that for `COCCN1C(=O)C(=O)/C(=C(/O)c2cccc(OC)c2)C1c1ccncc1` (stereo unspecified) was 4.45%.
As for `Cc1ccc(CCN2C(=O)CCC2(C)C(=O)NC2CCCC2)cc1` (stereo unspecified), the “inhibition” value is 2.68%.
The value for `FC(F)(F)c1ccccc1NC1=NCCC1` was 7.38%; that for `CCN(CC)CC#CC(C)OCOCC#CCOC` (stereo unspecified) was -8.61%; that for `Cc1ccc2[nH]cc(CCNC(=O)c3cccnc3)c2c1` was -28.4%.
As for `Cc1cc(C)cc(CSc2nnc(C)c(=O)[nH]2)c1`, the “inhibition” value was 30.6%.
Consider `COC(=O)c1cc2ccsc2n1CC(=O)N(C)c1ccccc1`, for which the “inhibition” value is 13.3%.
Take `COC(=O)c1c(-c2cccc(C)c2)csc1N`: the “inhibition” value is -0.42%.
The value for `COc1c(Br)cc2c(C)c(C(=O)N3CCOCC3)oc2c1Br` was -36.3%; that for `Cn1c(=O)cc(SCC(=O)N2CCN(C3CCCCC3)CC2)c2ccccc21` was 9.71%; that for `COc1ccccc1C(=O)N1CC2(C)CC1CC(C)(C)C2` (stereo unspecified) was -20.3%.
The value for `NC(=O)COc1c(-c2ccco2)oc2ccccc2c1=O` was -26%.
`O=C(NCc1ccc2c(c1)OCO2)c1ccc2c(c1)C(=O)N(Cc1cccnc1)C2=O`: the “inhibition” value is 4.44%.
The value for `Cc1ncc(CC(=O)n2cc(C(=O)c3cc(F)ccc3O)cn2)s1` was 27.9%.

By inhibition is commonly meant the change of the read-out against control, counted positive when it falls.
